Laboratory results reported in PubChem BioAssay.
Unmarked numbers belong to inactive results. Activity calls are given as the source filed them.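 The calls were made as follows: active = inhibition above the hit cutoff set in the earlier primary screen (cut at about 27% in these data); inactive = the rest.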

Each compound was assayed against Protein phosphatase methylesterase 1 (Homo sapiens) (UniProt Q9Y570) (assay: PME-1 inhibitor activity retest, confirmation, biochemical, fluorescence polarization, FP-Rh probe, triplicate (AID 2171;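 also: 0% = enzyme with DMSO and 100% = wells lacking PME-1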)). Details: recombinant PME-1, FP-Rh probe fluorescence polarization; at 5.9 µM; stronger effect = higher value.
Chain of Protein phosphatase methylesterase 1 (Homo sapiens) (Q9Y570 whole entry, looked up): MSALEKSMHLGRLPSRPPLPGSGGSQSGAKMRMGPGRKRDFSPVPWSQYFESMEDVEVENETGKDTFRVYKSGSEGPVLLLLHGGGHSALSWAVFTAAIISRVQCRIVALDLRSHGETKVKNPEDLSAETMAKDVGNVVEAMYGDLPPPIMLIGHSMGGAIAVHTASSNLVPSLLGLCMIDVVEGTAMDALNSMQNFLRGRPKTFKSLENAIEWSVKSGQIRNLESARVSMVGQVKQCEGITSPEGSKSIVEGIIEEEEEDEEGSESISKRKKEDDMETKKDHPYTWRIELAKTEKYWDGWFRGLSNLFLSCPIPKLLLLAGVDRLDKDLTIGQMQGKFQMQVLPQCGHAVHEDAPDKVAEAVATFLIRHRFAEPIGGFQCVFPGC

Compound	inhibition
CC1=Nc2ccccc2/C1=C/c1sc(=N)n(-c2nccs2)c1O	40.4% (active)
CC(C)Oc1ccc(CCC(=O)N/N=C/c2ccc3c(c2)OCO3)cc1	4.01%
CCOc1cc(CNc2ccc(O)cc2)ccc1OCc1ccc(Cl)cc1Cl	13.2%
Cn1c2ccccc2c2cc(/C=N/NC(=O)c3cc(O)ccc3O)ccc21	40.5% (active)
COc1cc(/C=C/c2ccc3cccc(O)c3n2)c(Br)cc1O	27.5% (active)
O=C(Nc1ccc([N+](=O)[O-])cc1)Nc1ccc2[nH]c(=O)[nH]c2c1	-15.6%
CC(=O)c1c(C)n(-c2ccc(N(C)C)cc2)c2ccc(OCC(N)=O)cc12	23.7%
CCN(CC(=O)Nc1c(C(=O)OC)[nH]c2ccc(Cl)cc12)c1ccc2c(c1)OCO2	6.28%
Cc1cccnc1Nc1nc(-c2ccc(O)c(O)c2)cs1	14.8%
Cc1cc2nc3c(=O)n(CCc4ccccc4)c(=O)[nH]c3nc2cc1N	44.2% (active)
Clc1ccc2[nH]c3c(c2c1)CCc1cn[nH]c1-3	21.1%
CCOc1ccc(/C=C2\SC(=S)N(C(C(=O)O)c3ccccc3)C2=O)cc1OC (stereo unspecified)	43.8% (active)
Cc1cc(C)c(C#N)c(SCc2nc3ccccc3[nH]2)n1	11.9%
C/C(=N/NC(=O)c1cc2ccccc2cc1O)C1C(=O)c2ccccc2C1=O	68.6% (active)
O=C(COC(=O)/C=C/c1cccs1)Nc1nc(-c2cccc(Br)c2)cs1	14.9%
O=C1C=C(N2CCOCC2)c2ccccc2C1=O	41% (active)
